Results on 40 sequences are retold here after the supplement of paper PMC6555819.

The first test relates to RARa:RXR (NR concentration 270 nM, RXRa partner concentration 90 nM). Description: PBM binding z-score (relative to random genomic background probes); higher = stronger binding; sequences stand for … in GC…GCGATTGACAGCGTAGAATGAAGG
The essentials:
(§1)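 The probes on custom Agilent 4×180K protein-binding microarrays were double-stranded, with 34-nt variable regions bearing direct-repeat seeds, single-nucleotide variants, half-site ablations and random human genomic background sequences. Incubation lasted 1 h with ligand-free nuclear receptor dimers in PBS pH 7.4, 2% milk, 0.02% Triton X-100, 1 mM DTT, 0.2 mg/mL BSA and 0.4 mg/ml salmon testes DNA. Antibodies against each partner (one per run) detected bound dimers, and fluorescence scans were regression-normalized. Binding z-scores take the random background probes as reference.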
CCTTGCGGGTCACGAGGTTATAGCACGACGAGCG registered a PBM binding z-score of 6.01.
Same read-out and setting: the figure for TCGAGTAGGTTACCAATGGGGCTTTCAGCTTTCT is -0.0921; for CGTCCAAGGACAAGGTCAGTGAAAGAGACTCGAA it is 2.38.
For ATCTCTAGGTAAGACTCAGTTCAGAGAAGAACGC, the PBM binding z-score was found to be 0.299.
As to TCTTGTAGATCAACAGGAGGTTAAGAAAGATCGA, the PBM binding z-score came to 0.995.
On to CCAGACAGGTGAGAAGGTAACTCAACCTCGATTA, for which the PBM binding z-score turned out to be 0.706.
CTACCAAGGTGAGCAAGGTCGTTGATTACTATTC showed a PBM binding z-score of 1.44.
Still for that read-out and setting: the figure for AGTCAAAGTACACTAGGTAACGTAAGATTCAGCT is -0.109.
CGAACTAGGTCAGAAAAGGACAGTGAAGGATGAT: the PBM binding z-score came to 1.08.
TCATATAGGTAAATGCTAGCTGAAAGTCCGATCT displayed a PBM binding z-score of 0.762.
Regarding TTACTAAGGTGAGCTGAGGTCGTTGATCCAACTC, the PBM binding z-score was 2.16.
Sequence ACTAGCAGGCCAAGTTTGGGTTACTCAAACAAAG yielded a PBM binding z-score of 0.00564.
On to TTACCAAGGTGAGCTGAGGACGTTGATCCAACTC, for which the PBM binding z-score was found to be 1.03.
The sequence ATCTCTAGGTAAAAGTTCAATGAATCCCGAGGAT came in with a PBM binding z-score of 2.86.
The same measure, in the same setting: the figure for GTACCAAGGTGAATGGGTCGTTGATGAGTAGGCG is 0.784; for CAGCCTAGGTCAGGGCCAGTATCGGAGGAACGTT it is 0.761.
On the same count and under the same terms, the same measure for CAAACTAGGTCAGGAGGTCAAAGTCCGCTTCCCG: 6.31; for TAGCCTAGGTCATTCGGGCCAGTATAGTGTCGGC: 2.39; for ACAGACAGGCGAGTGAAGGTAACTCAGCTGGACG: 0.193.
Sequence GGAACCAGGGCATTCGAGTTGATAGCATGGCGAT came in with a PBM binding z-score of 0.882.
For ATATGTAGGTTATCGGGTCAGTCAGTTTGCGCAT, the PBM binding z-score is 2.6.
In turn, CCTTACGGGTCACTGACAGGTTATATCATTTGGA registered a PBM binding z-score of 4.84.
Sequence GCTCGGAGGACAAGGTCAAAGCTTTGTCCGTAGA gave a PBM binding z-score of 3.77.
Turning to GCTAGTTGGTCAGTAAAAGGCCACACACCGGTCG, the PBM binding z-score is 0.345.
The sequence CCTTACGGGTCACTGACCGGTTATAGCATTTGGA showed a PBM binding z-score of 3.72.
CCTACTGGGCCACGAAGGGTCATTGATTCAGTGA: the PBM binding z-score was found to be 3.46.
AGAATGAGGGCACGCTGAGTTGATAGCAGAGTAG displayed a PBM binding z-score of 1.18.
In turn, GCTAACAGGCCATTTGGGTCACTCAATGACGGGC yielded a PBM binding z-score of 1.03.
TCGAGTAGGTTAGCGGCATTCAGAATGGCGTCGA registered a PBM binding z-score of -0.504.
Turning to TATACAGGGTTAAAGGCCAGAGTACGAATGTCGA, the PBM binding z-score was 2.44.
In turn, CGAACTAGGTCTTCCAGGACAGTGAATACATTGA showed a PBM binding z-score of -0.242.
Still for that read-out and setting: the figure for TTACCAAGGTGAGCTGAAGTCGTTGATCCAACTC is -0.105; for CGTGCAAGGTCAAGGTCAGTGAAAGAGACTCGAA it is 5.11; for CCGAGTAGGTTATGGGGCAATCAGGCAACGGTGA it is 0.631.
Sequence GCAGACGGGTGAAACGCAGGTAACTCAGGGTGGC showed a PBM binding z-score of 0.253.
In the case of TATAGAGGGTCAAAGGCCAGAGTACGAATGTCGA, the PBM binding z-score amounted to 5.1.
The sequence GATACAGGGTCAGCTATAGGCCAGAGTATGGAAA showed a PBM binding z-score of 3.35.
On to ATCTCTAGGTAAGACTCAGTTCAGGGAAGAACGC, for which the PBM binding z-score is 0.799.
As to AATACAGGGTCATCGTAGGCCTGAGTACGCACAG, the PBM binding z-score worked out at 4.79.
For the sequence TCTTGTAGATCACAGGTTAAGAAAGCCGAAGCCT, the PBM binding z-score came out at 0.737.

Another test has as its system RARa homodimer (NR concentration 270 nM). Described as above. The essentials: as §1
In the case of CCTTGCGGGTCACGAGGTTATAGCACGACGAGCG, the PBM binding z-score worked out at 0.851.
In turn, TCGAGTAGGTTACCAATGGGGCTTTCAGCTTTCT returned a PBM binding z-score of -1.47.
Still for that read-out and setting: the same measure for CGTCCAAGGACAAGGTCAGTGAAAGAGACTCGAA: -0.259.
ATCTCTAGGTAAGACTCAGTTCAGAGAAGAACGC: the PBM binding z-score was 0.962.
Still for that read-out and setting: the same measure for TCTTGTAGATCAACAGGAGGTTAAGAAAGATCGA: -0.178; for CCAGACAGGTGAGAAGGTAACTCAACCTCGATTA: 0.916; for CTACCAAGGTGAGCAAGGTCGTTGATTACTATTC: -0.327.
On to AGTCAAAGTACACTAGGTAACGTAAGATTCAGCT, for which the PBM binding z-score stood at 0.688.
CGAACTAGGTCAGAAAAGGACAGTGAAGGATGAT yielded a PBM binding z-score of 0.026.
In turn, TCATATAGGTAAATGCTAGCTGAAAGTCCGATCT yielded a PBM binding z-score of 0.642.
Same read-out and setting: the same measure for TTACTAAGGTGAGCTGAGGTCGTTGATCCAACTC: -0.407; for ACTAGCAGGCCAAGTTTGGGTTACTCAAACAAAG: -0.953; for TTACCAAGGTGAGCTGAGGACGTTGATCCAACTC: -0.906.
In turn, ATCTCTAGGTAAAAGTTCAATGAATCCCGAGGAT yielded a PBM binding z-score of 1.09.
For GTACCAAGGTGAATGGGTCGTTGATGAGTAGGCG, the PBM binding z-score amounted to 0.00879.
CAGCCTAGGTCAGGGCCAGTATCGGAGGAACGTT: the PBM binding z-score is -0.159.
Same read-out and setting: the same measure for CAAACTAGGTCAGGAGGTCAAAGTCCGCTTCCCG: 1.8; for TAGCCTAGGTCATTCGGGCCAGTATAGTGTCGGC: -0.428; for ACAGACAGGCGAGTGAAGGTAACTCAGCTGGACG: -0.258.
Still for that read-out and setting: the same measure for GGAACCAGGGCATTCGAGTTGATAGCATGGCGAT: 0.0816; for ATATGTAGGTTATCGGGTCAGTCAGTTTGCGCAT: 1.19; for CCTTACGGGTCACTGACAGGTTATATCATTTGGA: 0.665.
GCTCGGAGGACAAGGTCAAAGCTTTGTCCGTAGA returned a PBM binding z-score of -0.688.
Sequence GCTAGTTGGTCAGTAAAAGGCCACACACCGGTCG returned a PBM binding z-score of -0.305.
In turn, CCTTACGGGTCACTGACCGGTTATAGCATTTGGA returned a PBM binding z-score of 1.71.
With CCTACTGGGCCACGAAGGGTCATTGATTCAGTGA, the PBM binding z-score was 0.673.
The sequence AGAATGAGGGCACGCTGAGTTGATAGCAGAGTAG yielded a PBM binding z-score of -0.371.
For GCTAACAGGCCATTTGGGTCACTCAATGACGGGC, the PBM binding z-score is -0.111.
Still for that read-out and setting: the same measure for TCGAGTAGGTTAGCGGCATTCAGAATGGCGTCGA: -1.29.
The same measure, in the same setting: the same measure for TATACAGGGTTAAAGGCCAGAGTACGAATGTCGA: 0.668; for CGAACTAGGTCTTCCAGGACAGTGAATACATTGA: -0.331; for TTACCAAGGTGAGCTGAAGTCGTTGATCCAACTC: -0.713.
CGTGCAAGGTCAAGGTCAGTGAAAGAGACTCGAA had a PBM binding z-score of 2.15.
CCGAGTAGGTTATGGGGCAATCAGGCAACGGTGA registered a PBM binding z-score of 0.26.
Sequence GCAGACGGGTGAAACGCAGGTAACTCAGGGTGGC came in with a PBM binding z-score of -0.996.
In turn, TATAGAGGGTCAAAGGCCAGAGTACGAATGTCGA came in with a PBM binding z-score of 1.12.
In the case of GATACAGGGTCAGCTATAGGCCAGAGTATGGAAA, the PBM binding z-score stood at 0.261.
ATCTCTAGGTAAGACTCAGTTCAGGGAAGAACGC displayed a PBM binding z-score of 1.28.
In turn, AATACAGGGTCATCGTAGGCCTGAGTACGCACAG came in with a PBM binding z-score of 0.501.
Sequence TCTTGTAGATCACAGGTTAAGAAAGCCGAAGCCT had a PBM binding z-score of -0.789.
